Compound activity from PubChem BioAssay.
Hits are enriched below; roughly 19% of the tested compounds scored in any of these assays.
TDP1 cell noCPT = qHTS for Inhibitors of human tyrosyl-DNA phosphodiesterase 1 (TDP1): qHTS in cells in absence of CPT. DT40 Tdp1-/- hTDP1 cells, no CPT, ATP luminescence, 48 h. Potency, µM (series often up to 46.2 µM), hits mostly inhibitors. 15% of 420,000 active; note: nearly all actives have a fitted effect of over 55% in size
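Chicken DT40 Tdp1-/- cells complemented with human TDP1, screened without camptothecin (DMSO vehicle only), 400 cells/well. Compounds pin-transferred, cells incubated at 37 °C for at least 48 hr. Growth read as ATP-dependent luminescence (CellTiter-Glo, 30 min at RT).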
HT1080 IDH1KD tx = qHTS for induction of synthetic lethality in tumor cells producing 2HG: qHTS for the HT-1080-IDH1KD cell line; 2% of 360,000 active; Potency, µM (series often up to 46.1 µM), hits mostly cytotoxic; HT-1080 IDH1 knockdown viability, ATP luminescence, 48 h; AID 686971, 2013
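CellTiter-Glo luminescence after 48 h compound exposure at 37 degrees C of IDH1-knockdown HT-1080 cells in 5% FBS RPMI. %Activity scaled between DMSO wells and cell-free media wells, with curves fitted and assigned curve classes.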
KB-3-1 cytotox = qHTS assay for MDR1-selective chemotherapeutics: Primary screen using the parental adenocarcinoma cell KB-3-1. KB-3-1 viability, CellTiter-Glo ATP luminescence, 72 h. Potency, µM (doses to about 46.1 µM), hits mostly cytotoxic. 1.4% of 400,000 active. AID 1347075, 2019; note: nearly all actives have a fitted effect of over 60% in size
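Using CellTiter-Glo luminescence, growth of non-resistant KB-3-1 adenocarcinoma cells is assessed 72 h after pin-tool compound addition at 37 °C. Normalized responses across the concentration series yield fitted curves.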
DT40 TDP1 CPT = qHTS for Inhibitors of human tyrosyl-DNA phosphodiesterase 1 (TDP1): qHTS in cells in presence of CPT; chicken DT40 Tdp1-/-;hTDP1 cells + 20 nM CPT, ATP luminescence, 48 h; 12% of 420,000 active; Potency, µM (doses to about 46.2 µM), actives largely listed as inhibitors; note: nearly all actives have a fitted effect of over 55% in size
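Chicken DT40 Tdp1-/- cells stably complemented with human TDP1 were seeded at 400 cells/well in medium containing 20 nM camptothecin, exposed to pin-transferred compounds, and grown at 37 °C for at least 48 hr. Viability was read as ATP luminescence.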
HT1080-NT tox = qHTS for induction of synthetic lethality in tumor cells producing 2HG: qHTS for the HT-1080-NT fibrosarcoma cell line; HT-1080-NT fibrosarcoma viability, CellTiter-Glo ATP luminescence, 48 h; Potency, µM (top dose mostly 46.1 µM), hits mostly cytotoxic; 1.6% of 360,000 active;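 note: NT is the 2HG producing partner of a matched IDH1 knockdown line; nearly all actives have a fitted effect of over 55% in size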
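750 cells/well, RPMI + 5% FBS; 2 h settle, compound pin-transfer, 48 h at 37 degrees C. CellTiter-Glo 10 min RT, luminescence. Normalized to DMSO and media-only wells.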
KB-V1 MDR tox = qHTS assay for MDR1-selective chemotherapeutics: Primary screen using the drug-selected MDR subline cells KB-V1. KB-V1 MDR cells viability, CellTiter-Glo, 72 h. Potency, µM (highest dose often 46.1 µM), actives largely listed as cytotoxic. 3.4% of 400,000 active. AID 1347076, 2019; note: nearly all actives have a fitted effect of over 60% in size
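Luminescent ATP read-out (CellTiter-Glo, 10 min) measures survival of drug-selected KB-V1 MDR cells after 72 h, 37 degrees C compound exposure. Medium: phenol-red-free DMEM, 10% FBS. Values from fitted concentration-response curves.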
Numbers stand for hits; - = inactive; ? = inconclusive; . = no result shown; [ ] = another dose, or the depositor's remark. Calls come from the whole dose curve; as a rule, active = well fitted curve in the direction sought with a large enough effect; inconclusive = small, poorly fitted or top-dose-only effect, or another doubt; inactive = no such curve, though single readings can be large; an effect the other way counts as inactive or inconclusive.

SMILES	TDP1 cell noCPT	HT1080 IDH1KD tx	KB-3-1 cytotox	DT40 TDP1 CPT	HT1080-NT tox	KB-V1 MDR tox
COC1=C(c2ccccc2)C(=O)c2ccccc2C1=O	16µM	26µM	-	23µM	-	?
CC1CN(C(=O)Nc2ccc(C(=O)NCCc3ccccc3)cc2)c2ccccc2S1 (configuration not stated)	?	.	-	?	.	?
Cc1cccc(NC(=O)CCC2CCN(C(=O)C3CC=CCC3)CC2)c1 (configuration not stated)	12µM	-	-	12µM	-	?
O=c1[nH]c(CN(CCc2ccccc2)S(=O)(=O)c2ccc(Cl)cc2)nc2ccccc12	?	-	-	-	-	3.3µM
O=C1c2ccccc2NC(c2ccc(O)cc2)N1Cc1ccco1 (configuration not stated)	?	-	-	-	-	-
COc1ccc(S(=O)(=O)N(C)c2ccc(C(=O)N3CCN(c4ccccc4)CC3)cc2)cc1OC	16µM	-	-	15µM	-	?
CCN(CC)CCC(=O)N1C/C(=C/c2ccccc2)C(=O)/C(=C\c2ccccc2)C1	3.7µM	2.9µM	-	1.8µM	?	?
CCc1ccc(NC(=O)[C@H](Cc2ccccc2)NC(=O)C2CCN(C(=O)[C@@H](N)CC(C)C)CC2)cc1	?	-	-	?	-	-
COc1ccc(NC(=O)c2c(C)oc3ccc(O)c(CN4CCC(C)CC4)c23)cc1	14.6µM	.	-	10.3µM	.	-
COc1ccc(C(CNC(=O)Cc2c(F)cccc2Cl)N2CCCCC2)cc1 (configuration not stated)	-	-	-	-	-	-
CCOc1ccccc1NC(=O)Cn1c(=O)n(Cc2nc(C)no2)c(=O)c2ccccc21	-	.	-	-	.	-
O=c1c(O)c(-c2ccc(O)cc2)oc2cc(O)ccc12	30µM	.	.	27µM	.	.
CCOCc1cc(CN2CCC(CCC(=O)NC3CC3)CC2)ccc1OC	-	-	-	-	-	-
COc1ccc(S(=O)(=O)NCC(c2cccnc2)N2CCN(c3ccccc3)CC2)cc1C (configuration not stated)	?	-	-	?	-	-
c1cn(-c2ccnc(-c3ccc4c(c3)OCO4)n2)cn1	-	.	.	-	.	.
Cc1ccc(O)c(/C=N/NC(=O)Cc2ccc(Cl)cc2)c1	?	13µM	-	?	?	-
COc1ccc(CCNC(=O)c2cc(S(=O)(=O)N3CCc4ccccc43)ccc2F)cc1OC	6.5µM	-	?	12µM	-	?
CCn1c(SCC(=O)Nc2cc(C)on2)nc2sc3c(c2c1=O)CCCC3	6.51µM	?	-	?	10µM	-
CC1Nc2ncnc(N3CCOCC3)c2N(Cc2ccccc2)C1=O (configuration not stated)	-	-	-	-	-	-
CN1CCN(C(=O)c2cc3c(n(-c4ccccc4)c2=O)CC(C)(C)CC3=O)CC1	-	-	-	-	-	-
O=C(CNC(=O)c1ccccc1)OCC(=O)c1cccs1	-	-	-	-	-	-
COc1ccc(C(C)=O)cc1COC(=O)Cc1cc(OC)c(OC)c(OC)c1	-	-	-	-	-	-
CCOC(=O)C1(CCOc2ccccc2)CCN(Cc2ccc(O)c(OC)c2)CC1	18µM	-	-	?	-	-
COc1ccc(S(=O)(=O)N(C)c2ccc(C(=O)Nc3ccccc3C(=O)N3CCOCC3)cc2)cc1OC	-	-	-	?	-	-
CC(=O)c1ccc(S(=O)(=O)Nc2cccc(-c3ccc4nncn4n3)c2)cc1	-	-	-	-	-	-
SMILES	TDP1 cell noCPT	HT1080 IDH1KD tx	KB-3-1 cytotox	DT40 TDP1 CPT	HT1080-NT tox	KB-V1 MDR tox
CN(C)c1ncnc2c1ncn2C1OC(CO)C(O)C1O (configuration not stated)	2.9µM	13µM	8.2µM	2.9µM	13µM	?
CN1CCN(CCCNC(=O)c2ccc3c(c2)N(Cc2ccc(F)cc2)CCS3)CC1	?	?	-	16.4µM	-	-
Cc1ccc(Cl)c2c1=NC(=O)C=2c1[nH]c(=S)[nH]c1O	-	-	-	-	-	-
CCN(c1ccccc1)S(=O)(=O)c1ccc(NC(=O)c2cc(=O)c3c(C)cc(C)cc3o2)cc1	-	.	-	-	.	-
N#Cc1nc(N2CCCCC2)nc(N2CCCCC2)n1	13µM	.	-	?	.	-
CN(C)c1ccc(-c2nc(NCc3cccnc3)c3ccccc3n2)cc1	4.1µM	.	.	3.7µM	.	.
Cc1cccn2c(=O)c(C(=O)NC3CCCCC3)c(O)nc12	18µM	-	?	18µM	-	?
COc1ccccc1CNC(=O)C1CCCN(c2nn3cc(-c4ccc(F)cc4)nc3s2)C1 (configuration not stated)	?	.	-	?	.	-
COc1ccccc1N1CCN(S(=O)(=O)c2c(C)sc3ncn(CC(=O)Nc4ccc(C(C)C)cc4)c(=O)c23)CC1	?	.	-	?	.	?
CC1CCCC(C)N1NC(=S)Nc1ccc(OC(F)F)cc1 (configuration not stated)	?	-	-	21µM	-	-
O=C(c1ccc(S(=O)(=O)N2CCOCC2)cc1)N(c1ccccn1)C1CCCCC1	?	-	-	?	-	-
COc1cc(/C=N/N=C2/NC(=O)C(c3ccccc3)S2)ccc1O (configuration not stated)	-	-	-	-	-	-
CN(CCCNC(=O)c1cccn2c(=O)c3ccccc3nc12)Cc1ccccc1	?	20µM	?	22µM	?	?
Cn1ccc2c(OCC(=O)Nc3ccc([N+](=O)[O-])cc3)cccc2c1=O	?	.	-	-	.	-
O=C(c1cnccn1)N1CCC2(CC1)CCN(c1ccncc1)CC2	-	.	.	-	.	.
CCNC(=S)SCCOc1ccc(C)cc1	-	-	-	-	-	-
CCN(C(=O)CSc1nccn1C)c1cccc2ccccc12	10.3µM	-	-	20.6µM	-	-
Cc1[nH]c(C)c2c(=O)[nH]ncc12	-	-	-	-	-	-
